Records with an inconclusive call do not appear. The source made the active and inactive calls.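 The calls were made as follows, unless noted: active = normalized viability below 100% at a tested concentration; inactive = the rest.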
Legend:
[1] = viability loss in pontine glioma line – cell-based, SU-DIPG-XVII, MIPE5.0, CellTiter-Glo, qHTS, dose response (AID 1347060; cut-off not given, nearly all actives have AC50 up to about 26 µM;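 as to AC50: cells exposed to compound for 48 hours before viability readout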); details: CellTiter-Glo ATP luminescence
[2] = viability loss in pontine glioma line – cell-based, JHH-DIPG-1, MIPE4.0, CellTiter-Glo, qHTS, dose response (AID 1347062; cut-off not given, nearly all actives have AC50 up to about 27 µM); details: JHH-DIPG-1 viability, CellTiter-Glo ATP luminescence
[3] = viability loss in pontine glioma line – cell-based, SU-DIPG-XIII, MIPE5.0, CellTiter-Glo, qHTS, dose response (AID 1347064; cut-off not given, nearly all actives have AC50 up to about 23 µM;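 as to AC50: cells exposed to compound for 48 hours before the viability read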); details: CellTiter-Glo ATP luminescence
[4] = viability loss in pontine glioma line – cell-based, SU-DIPG-XXV, MIPE5.0, CellTiter-Glo, qHTS, dose response (AID 1347065; cut-off not given, nearly all actives have AC50 up to about 26 µM;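 also: cells exposed to compound for 48 hours before ATP readout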); details: CellTiter-Glo ATP luminescence
[5] = JHH-DIPG-1 glioma cell viability, MIPE5.0 library, CellTiter-Glo luminescence, qHTS (AID 1347067; cut-off not given, nearly all actives have AC50 up to about 26 µM;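 also: cells exposed to compound for 48 hours before readout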); details: JHH-DIPG-1 glioma viability, CellTiter-Glo ATP luminescence
[6] = growth inhibition of DIPG cells – cell-based, MIPE5.0 library, qHTS (AID 1347068; cut-off not given, nearly all actives have IC50 up to about 30 µM;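 as to IC50: cells exposed to compound for 48 hours before viability readout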); details: SU-DIPG-XXV viability
[7] = viability loss with induced miR-34 in A549 – imaging, A549 dox-inducible miR-34, nuclei and caspase counts, primary screen (AID 1347080;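 active = compounds whose cell count with miR-34 switched on is under 0.7 times the count with it off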); details: A549 miR-34 inducible, Hoechst nuclei count, 48 h
[8] = compounds altering HSF1 focus formation in cells – imaging, Selleck Cancer Library (AID 1347162; in the data active = plate-normalised HSF1 focus index below about 0.46); details: human cells, HSF1 nuclear foci imaging, at 10 µM; SSMD: measured here: HSF1 foci SSMD mean; cell count: measured here: cell number; plate-normalised HSF1 focus index: stronger effect = lower value
[9] = MELAS cybrid and Rieske KO viability enhancers – cell-based, MELAS cybrids, Rieske KO mouse fibroblasts, CellTiter-Glo, primary screen (AID 1508586;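 active = mean z-score across replicates of 1.96 or higher in either the MELAS or the Rieske mutant cell line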;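 also: z relative to plate mean and SD of compound and empty wells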); details: low glucose
[10] = drug combination growth inhibition, ovarian cancer – cell-based, oncology-focused library, rucaparib conditional, profiling panel (AID 1508598); details: patient-derived ovarian cancer cells, CellTiter-Glo viability, 144 h, stronger effect = lower value
[11] = growth inhibition of DIPG cells – cell-based, MIPE4.0 library, CellTiter-Glo luminescence, qHTS (AID 1347066; cut-off not given, nearly all actives have AC50 up to about 30 µM;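 also: cells exposed to compound for 48 hours before readout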); details: SU-DIPG-VI viability, CellTiter-Glo ATP luminescence
[12] = viability loss in pontine glioma line – cell-based, SU-DIPG-IV, MIPE4.0, CellTiter-Glo, qHTS, dose response (AID 1347063; cut-off not given, nearly all actives have AC50 up to about 30 µM;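 also: compound exposure lasted 48 hours before the viability readout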); details: CellTiter-Glo ATP luminescence
[13] = stronger effect = lower value, cell number ratio, induced over uninduced
[14] = measured here: relative caspase fold change +Dox/-Dox
[15] = measured here: total cells with miR-34 induction, stronger effect = lower value
[16] = measured here: total cells without miR-34 induction
[17] = MELAS cybrid survival, CellTiter-Glo 48 h, stronger effect = higher value
[18] = Rieske KO mouse fibroblast survival, CellTiter-Glo 72 h
[19] = at 0.000305 µM, OCI-C5x cells, with rucaparib 10 µM, 100% = cells with rucaparib alone
[20] = at 0.000305 µM, OCI-C5x cells, without rucaparib
[21] = at 0.000305 µM, OCI-P5x cells, with rucaparib 20 µM, 100% = cells with rucaparib alone
[22] = at 0.000305 µM, OCI-P5x cells, without rucaparib
[23] = at 0.00122 µM, OCI-C5x cells, with rucaparib 10 µM, 100% = cells with rucaparib alone
[24] = at 0.00122 µM, OCI-C5x cells, without rucaparib
[25] = at 0.00122 µM, OCI-P5x cells, with rucaparib 20 µM, 100% = cells with rucaparib alone
[26] = at 0.00122 µM, OCI-P5x cells, without rucaparib
[27] = at 0.00488 µM, OCI-C5x cells, with rucaparib 10 µM, 100% = cells with rucaparib alone
[28] = at 0.00488 µM, OCI-C5x cells, without rucaparib
[29] = at 0.00488 µM, OCI-P5x cells, with rucaparib 20 µM, 100% = cells with rucaparib alone
[30] = at 0.00488 µM, OCI-P5x cells, without rucaparib
[31] = at 0.0195 µM, OCI-C5x cells, with rucaparib 10 µM, 100% = cells with rucaparib alone
[32] = at 0.0195 µM, OCI-C5x cells, without rucaparib
[33] = at 0.0195 µM, OCI-P5x cells, with rucaparib 20 µM, 100% = cells with rucaparib alone
[34] = at 0.0195 µM, OCI-P5x cells, without rucaparib
[35] = at 0.0781 µM, OCI-C5x cells, with rucaparib 10 µM, 100% = cells with rucaparib alone
[36] = at 0.0781 µM, OCI-C5x cells, without rucaparib
[37] = at 0.0781 µM, OCI-P5x cells, with rucaparib 20 µM, 100% = cells with rucaparib alone
[38] = at 0.0781 µM, OCI-P5x cells, without rucaparib
[39] = at 0.313 µM, OCI-C5x cells, with rucaparib 10 µM, 100% = cells with rucaparib alone
[40] = at 0.313 µM, OCI-C5x cells, without rucaparib
[41] = at 0.313 µM, OCI-P5x cells, with rucaparib 20 µM, 100% = cells with rucaparib alone
[42] = at 0.313 µM, OCI-P5x cells, without rucaparib
[43] = at 1.25 µM, OCI-C5x cells, with rucaparib 10 µM, 100% = cells with rucaparib alone
[44] = at 1.25 µM, OCI-C5x cells, without rucaparib
[45] = at 1.25 µM, OCI-P5x cells, with rucaparib 20 µM, 100% = cells with rucaparib alone
[46] = at 1.25 µM, OCI-P5x cells, without rucaparib
[47] = at 5 µM, OCI-C5x cells, with rucaparib 10 µM, 100% = cells with rucaparib alone
[48] = at 5 µM, OCI-C5x cells, without rucaparib
[49] = at 5 µM, OCI-P5x cells, with rucaparib 20 µM, 100% = cells with rucaparib alone
[50] = at 5 µM, OCI-P5x cells, without rucaparib

COc1cc(Nc2ncc3c(n2)-c2ccc(Cl)cc2C(c2c(F)cccc2OC)=NC3)ccc1C(=O)O
1850: cell count [7, 15]
0.925: z-score [9, 18]
active: AC50 [1] 0.148 µM | AC50 [3] 8.33 µM | AC50 [4] 0.0934 µM | AC50 [5] 8.33 µM | IC50 [6] 3.72 µM | viability [10, 19] 94.6% | viability [10, 28] 98.7% | viability [10, 31] 94.4% | viability [10, 34] 99.3% | viability [10, 35] 75.5% | viability [10, 36] 70.5% | viability [10, 37] 91.7% | viability [10, 38] 70.7% | viability [10, 39] 74.5% | viability [10, 40] 82.5% | viability [10, 41] 87.4% | viability [10, 42] 63.8% | viability [10, 43] 76.8% | viability [10, 44] 77% | viability [10, 45] 82.8% | viability [10, 46] 56.7% | viability [10, 47] 42.9% | viability [10, 48] 34.9% | viability [10, 49] 78.6% | viability [10, 50] 39%
inactive: outcome [2] | fold change [7, 13] 1.23 | plate-normalised HSF1 focus index [8] 1.13 | z-score [9, 17] -0.56 | viability [10, 20] 108% | viability [10, 21] 113% | viability [10, 22] 109% | viability [10, 23] 112% | viability [10, 24] 101% | viability [10, 25] 110% | viability [10, 26] 106% | viability [10, 27] 107% | viability [10, 29] 110% | viability [10, 30] 106% | viability [10, 32] 103% | viability [10, 33] 106%
6720: cell count [8]
1.04: fold change [7, 14]
2.08: SSMD [8]
1510: cell count [7, 16]

O=S(=O)(O)c1ccc2cc(N=Nc3cc(S(=O)(=O)O)c4cccnc4c3O)ccc2c1
inactive: outcome [1] | outcome [2] | outcome [3] | outcome [4] | outcome [11] | outcome [5] | outcome [6]

CCCNS(=O)(=O)Nc1ncnc(OCCOc2ncc(Br)cn2)c1-c1ccc(Br)cc1
8750: cell count [7, 16]
-0.0447: z-score [9, 18]
0.512: fold change [7, 14]
8090: cell count [7, 15]
inactive: outcome [1] | outcome [2] | outcome [3] | outcome [11] | outcome [5] | outcome [6] | fold change [7, 13] 0.925 | z-score [9, 17] -0.373

C#CCN(C)CC1=Cc2ccccc2Oc2ccccc21
2.55: SSMD [8]
inactive: outcome [1] | outcome [2] | outcome [4] | outcome [5] | outcome [6] | plate-normalised HSF1 focus index [8] 1.15
6620: cell count [8]

C/C(O)=C(\C#N)C(=O)Nc1ccc(C(F)(F)F)cc1
inactive: outcome [1] | outcome [12] | outcome [3] | outcome [4] | outcome [11] | outcome [5] | outcome [6]

COc1ccc(-c2ccc3c(N4CCOC[C@@H]4C)nc(N4CCOC[C@@H]4C)nc3n2)cc1CO
inactive: plate-normalised HSF1 focus index [8] 0.995 | viability [10, 19] 112% | viability [10, 20] 106% | viability [10, 23] 122% | viability [10, 24] 105% | viability [10, 27] 124% | viability [10, 28] 119% | viability [10, 31] 116% | viability [10, 32] 106%
active: AC50 [1] 0.209 µM | AC50 [12] 0.00935 µM | AC50 [3] 0.661 µM | AC50 [4] 0.105 µM | AC50 [5] 0.059 µM | viability [10, 21] 87.2% | viability [10, 22] 93% | viability [10, 25] 94.9% | viability [10, 26] 92.8% | viability [10, 29] 90.3% | viability [10, 30] 91% | viability [10, 33] 72.9% | viability [10, 34] 62.8% | viability [10, 35] 71.2% | viability [10, 36] 55.7% | viability [10, 37] 43.6% | viability [10, 38] 24.2% | viability [10, 39] 47.2% | viability [10, 40] 48.1% | viability [10, 41] 34.3% | viability [10, 42] 17% | viability [10, 43] 54.1% | viability [10, 44] 47.3% | viability [10, 45] 30.6% | viability [10, 46] 22.6% | viability [10, 47] 48% | viability [10, 48] 47.3% | viability [10, 49] 26.9% | viability [10, 50] 20.8%
-0.138: SSMD [8]
7120: cell count [8]

O=C(Nc1ccccc1-c1cn2c(CN3CCNCC3)csc2n1)c1cnc2ccccc2n1
inactive: fold change [7, 13] 0.907 | plate-normalised HSF1 focus index [8] 0.795 | z-score [9, 17] -0.642 | viability [10, 19] 102% | viability [10, 20] 114% | viability [10, 21] 123% | viability [10, 22] 115% | viability [10, 23] 101% | viability [10, 24] 106% | viability [10, 25] 117% | viability [10, 26] 116% | viability [10, 27] 106% | viability [10, 28] 110% | viability [10, 29] 111% | viability [10, 30] 114% | viability [10, 31] 113% | viability [10, 32] 116% | viability [10, 33] 111% | viability [10, 34] 114% | viability [10, 35] 113% | viability [10, 36] 110% | viability [10, 37] 110% | viability [10, 38] 110% | viability [10, 39] 110% | viability [10, 40] 108% | viability [10, 41] 113% | viability [10, 42] 107% | viability [10, 43] 131% | viability [10, 44] 120%
0.327: z-score [9, 18]
6250: cell count [7, 15]
6160: cell count [8]
0.998: fold change [7, 14]
-4.31: SSMD [8]
active: AC50 [1] 9.34 µM | AC50 [12] 8.33 µM | AC50 [3] 2.09 µM | AC50 [4] 3.32 µM | AC50 [11] 10.5 µM | AC50 [5] 3.72 µM | IC50 [6] 10.5 µM | viability [10, 45] 68.8% | viability [10, 46] 89.6% | viability [10, 47] 1.3% | viability [10, 48] 1.45% | viability [10, 49] 0.727% | viability [10, 50] 0.751%
6890: cell count [7, 16]

Source: PubChem BioAssay
